A short description of test [1]: EMT-state selective cytotoxicity in co-culture – imaging, PC-3E GFP, TEM4-18 mCherry, primary screen (AID 1345086).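 As to all read-outs here: cells exposed to compound for 72 h before imaging.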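 As to red/green cell ratio (normalised): normalised mesenchymal count divided by normalised epithelial count so high means epithelial killing.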 Conditions: PC-3E GFP / TEM4-18 mCherry co-culture, imaging cell counts, at 1 µM; for red/green cell ratio (normalised): actives lie on both sides, counts scaled to control wells, 1 = unselective.
The target in test [2] is Mitogen-activated protein kinase 7 (Homo sapiens) (UniProt Q13164). The experiment in a line: Gal4-ERK5 driven luciferase induction – cell-based, HTS, primary screen (AID 1508626;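 active = luciferase signal above three times the same-plate solvent-only control wells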;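 also: luciferase driven by Gal4-ERK5 fusion binding five Gal4 sites before minimal TATA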). The note with it: HeLa Gal4-ERK5 transactivation, 18 h, at 5 µM, stronger effect = higher value.
Chain of Mitogen-activated protein kinase 7 (Homo sapiens) (Q13164 whole entry, looked up, the tested form may be a part): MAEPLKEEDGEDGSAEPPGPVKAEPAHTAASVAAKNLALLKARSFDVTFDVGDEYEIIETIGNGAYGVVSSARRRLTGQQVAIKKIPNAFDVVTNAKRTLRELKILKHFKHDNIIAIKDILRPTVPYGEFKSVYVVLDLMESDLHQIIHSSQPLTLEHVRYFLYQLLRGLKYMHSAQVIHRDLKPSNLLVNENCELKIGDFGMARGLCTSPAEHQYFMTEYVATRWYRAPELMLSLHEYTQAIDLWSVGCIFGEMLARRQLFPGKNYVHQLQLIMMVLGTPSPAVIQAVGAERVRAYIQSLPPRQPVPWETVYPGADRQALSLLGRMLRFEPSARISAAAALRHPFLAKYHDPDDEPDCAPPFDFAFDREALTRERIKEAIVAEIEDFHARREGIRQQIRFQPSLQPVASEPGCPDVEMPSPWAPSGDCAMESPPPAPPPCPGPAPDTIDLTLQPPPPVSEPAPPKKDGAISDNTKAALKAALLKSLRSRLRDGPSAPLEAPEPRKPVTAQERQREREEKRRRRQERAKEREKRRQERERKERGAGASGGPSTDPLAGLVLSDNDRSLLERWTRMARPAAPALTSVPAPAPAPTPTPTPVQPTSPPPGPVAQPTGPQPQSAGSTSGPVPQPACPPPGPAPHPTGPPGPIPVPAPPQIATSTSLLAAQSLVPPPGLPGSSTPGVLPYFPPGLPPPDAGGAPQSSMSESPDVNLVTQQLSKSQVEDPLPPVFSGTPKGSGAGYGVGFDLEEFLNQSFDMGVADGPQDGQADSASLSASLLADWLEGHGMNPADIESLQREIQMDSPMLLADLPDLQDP
Test [3] in a line: blockers of polyQ-driven CASP3 activation – cell-based (AID 1583). The note with it: polyglutamine-induced caspase-3 activation, cell assay; stronger effect = higher value;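 tested at 10 µM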.
Test [4] in a line: yeast 75Q aggregation reduction – 75Q-TubU reporter (AID 1593). Conditions: Yeast 75Q polyglutamine aggregation reporter.
A short description of test [5]: restoration of touch response, mutant HTT neurons – whole organism, C. elegans mechanosensory neurons, N-terminal huntingtin (AID 1599). Conditions: C. elegans polyQ-huntingtin mechanosensory neurons, stronger effect = higher value.
Test [6] is described as follows: blockers of cytochrome c efflux from mitochondria – biochemical, purified mitochondria (AID 1603).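 Also: mouse liver mitochondria challenged with calcium chloride; signal normalized to the plate average as 100%.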 Conditions: stronger effect = lower value.
Test [7] can be described thus: polyglutamine aggregate formation blockers (AID 1604). The note with it: polyglutamine-induced protein aggregation inhibition assay; stronger effect = higher value; tested at 2.5 µM.
Test [8] can be described thus: glutamate transport activators, MN-1 cells, MN-1 cell line (AID 1612).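 Also: tested at 1 µM final; 0% = mean of DMSO vehicle wells on each plate; positive means more glutamate uptake than control and negative means less.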 Conditions: MN-1 motor neuron cells, stronger effect = higher value.
The nature of test [9]: GFP-Q80 aggregate reduction, neuronal-like cells, cell-based, NGF-treated PC12, GFPQ80 (AID 1614).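 Also: lower means fewer inclusions and 0 means no inclusions at all.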 The note with it: PC12 NGF-treated GFP-polyQ80 inclusion reduction.
The nature of test [10]: 75Q-TubH aggregate inhibition, S. cerevisiae, yeast (AID 1616). Conditions: S. cerevisiae 75Q-TubH polyglutamine aggregation suppression; stronger effect = higher value.
Test [11] has as its target NAD(+) hydrolase SARM1 (Homo sapiens) (UniProt Q6SZW1). The experiment in a line: blocking NAD cleavage by SARM1 SAM-TIR – cell lysate, NAD-Glo luminescence (AID 1508614;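 active = compound whose remaining NAD level is above about 45 nM, limit read from the data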;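 also: higher remaining NAD means stronger inhibition of SARM1 NADase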). The note with it: SAM-TIR HEK293T lysate NADase, at 1 µM, stronger effect = higher value.
A short description of test [12]: rescue of PC12 cells from polyQ htt toxicity – LDH release (AID 1610). The note with it: PC12 mutant huntingtin toxicity, final LDH at 4 uM, stronger effect = lower value. On the technique in general: LDH leaks from cells whose membrane has failed.
The mark [13] stands for this setting: measured here: epithelial PC-3E GFP cell survival.
[14] abbreviates: measured here: mesenchymal TEM4-18 mCherry cell survival.

Structures are written as SMILES. Records with an inconclusive call do not appear. For some assays here: Entries with a potency or affinity are not part of this list. Calls of active or inactive are those of the source.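 The calls were made as follows, unless noted: active = compounds killing one labelled cell type while sparing the other, by normalised counts and ratio limits, not self-fluorescent; inactive = the rest.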

A word on the inhibition: it is the drop in the measured response relative to a control, in per cent.

Chain of NAD(+) hydrolase SARM1 (Homo sapiens) (Q6SZW1 whole entry, looked up): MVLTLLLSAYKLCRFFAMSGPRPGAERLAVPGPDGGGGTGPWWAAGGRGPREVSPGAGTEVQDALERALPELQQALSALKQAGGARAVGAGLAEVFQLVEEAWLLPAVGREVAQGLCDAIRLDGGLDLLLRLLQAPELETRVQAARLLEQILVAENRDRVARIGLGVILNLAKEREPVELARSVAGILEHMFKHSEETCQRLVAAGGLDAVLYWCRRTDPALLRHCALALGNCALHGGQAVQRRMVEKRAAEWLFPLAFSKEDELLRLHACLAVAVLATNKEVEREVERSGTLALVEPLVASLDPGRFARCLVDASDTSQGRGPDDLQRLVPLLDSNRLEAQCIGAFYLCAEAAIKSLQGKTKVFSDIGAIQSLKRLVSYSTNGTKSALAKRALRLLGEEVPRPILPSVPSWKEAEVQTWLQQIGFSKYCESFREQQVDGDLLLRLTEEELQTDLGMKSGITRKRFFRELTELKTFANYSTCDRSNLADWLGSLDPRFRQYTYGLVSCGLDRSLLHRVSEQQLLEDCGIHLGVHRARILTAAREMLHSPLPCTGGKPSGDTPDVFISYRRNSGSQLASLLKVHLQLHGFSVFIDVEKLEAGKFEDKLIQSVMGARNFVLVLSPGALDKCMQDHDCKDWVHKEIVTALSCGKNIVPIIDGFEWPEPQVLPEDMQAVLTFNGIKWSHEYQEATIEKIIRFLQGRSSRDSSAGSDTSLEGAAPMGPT

On to `CC1(C)C(=O)[C@@H]2C[C@@]3(O)C4=CC(=O)O[C@@H](c5ccoc5)[C@]4(C)CCC3C(C)(C2=O)[C@H]1CC(=O)O` (some centres undefined), for which the red/green cell ratio (normalised) in test [1] was 1 (inactive). For the same compound, the normalised cell number in test [1] (setting [13]) and in test [1] (setting [14]) was 1.01 each time. The luciferase signal in [2] is 20 AU (inactive).
As for `O=c1cccc2ccc(O)c(O)c2c1O`, in test [1], the red/green cell ratio (normalised) was 1.04 (inactive). Also, the normalised cell number in [1] (setting [13]) was 0.98; in test [1] (setting [14]), 1.02. Besides, the luciferase signal in test [2] is 44 AU (inactive).
For `CC(=O)O[C@H]1CC[C@@]2(C)C(C[C@@H](OC(C)=O)[C@@]3(C)C4=CC(=O)O[C@@H](c5ccoc5)[C@]4(C)CCC23)C1(C)C` (some centres undefined), the red/green cell ratio (normalised) in test [1] was 0.88 (inactive). Also, the figures for the normalised cell number in test [1] (setting [13]) and in test [1] (setting [14]) were 0.93 and 0.82, respectively. Further, the luciferase signal in [2] was 28 AU (inactive).
On to `CNC(C)[C@@H]1CC[C@@H](N)[C@@H](OC2[C@@H](N)C[C@@H](N)[C@H](OC3OC[C@](C)(O)[C@H](NC)[C@H]3O)[C@H]2O)O1` (some centres undefined), for which the inhibition in [3] is -0.7%. For the same compound, the score in [4] was found to be 1.63. In test [5], this compound registered a rescue above control of -1.8. For the same compound, in [6], the cytochrome c release ratio turned out to be 2.33. In addition, in [7], the inhibition of aggregation stood at 66.7%. The compound also displayed a glutamate uptake change in [8] of 1.4%. The inclusion score in test [9] was determined as 2. Also, the aggregation suppression score in test [10] came to 1.62. Also, the red/green cell ratio (normalised) in test [1] was 1.29 (inactive). For the same compound, the normalised cell number in test [1] (setting [13]) worked out at 1.02; in test [1] (setting [14]), 1.32. Besides, the remaining NAD in test [11] is 10 nM (inactive). In addition, in test [2], the luciferase signal is 28 AU (inactive).
As to `COc1ccc(-c2coc3cc(O)ccc3c2=O)c(OC)c1`, in test [1], the red/green cell ratio (normalised) was 1.02 (inactive). The normalised cell number came to 1.07 in [1] (setting [13]) and 1.08 in test [1] (setting [14]). In addition, the luciferase signal in [2] was 60 AU (inactive).
The corresponding values for `Cc1cc(O)c(C=O)c2c1C(=O)Oc1c(COC(=O)/C=C/C(=O)O)c(O)c(C(=O)O)c(C)c1O2` are 1.12 (inactive), 1.12, 1.25 and 16 AU (inactive).
The corresponding values for `C=CC(C1=CC(=O)C=CC1=O)c1ccccc1` (centres undefined) are 0.88 (inactive), 1.13, 1 and 64 AU (inactive).
The corresponding values for `O=C(O)c1ccc2c(c1)OCO2` are 1.05 (inactive), 1, 1.05 and 48 AU (inactive).
For the compound `OCC(S)CS` (centres undefined), the inhibition in [3] turned out to be 11.1%. The score in test [4] was -0.34. The same compound displayed a rescue above control in [5] of 28.1. For the same compound, the cytochrome c release ratio in test [6] was found to be 0.92. The inhibition of aggregation in [7] is 68.7%. Further, in test [12], the normalised LDH release worked out at 0.667. Also, the glutamate uptake change in test [8] is 23.2%. The compound further registered an aggregation suppression score in test [10] of -0.815. Also, the red/green cell ratio (normalised) in test [1] was 1.01 (inactive). The results for the normalised cell number in test [1] (setting [13]) and in test [1] (setting [14]) were 0.72 and 0.73, respectively. Besides, the remaining NAD in test [11] was 10 nM (inactive). For the same compound, the luciferase signal in test [2] was 92 AU (inactive).
Take `O=c1cc(-c2ccc(O)cc2)oc2ccc(O)cc12`: in test [1], the red/green cell ratio (normalised) was 1 (inactive). For the same compound, the normalised cell number in test [1] (setting [13]) and in test [1] (setting [14]) was 0.97 throughout. Besides, the luciferase signal in [2] was 52 AU (inactive).
With `O=C(/C=C/c1ccccc1)c1ccc(O)cc1O`, the red/green cell ratio (normalised) in [1] is 0.95 (inactive). The normalised cell number in test [1] (setting [13]) is 1.05; in [1] (setting [14]), 1. Also, the luciferase signal in test [2] is 52 AU (inactive).
The corresponding values for `C[C@]12CCC3c4ccc(OC(=O)c5ccccc5)cc4CCC3C1CCC2=O` (some centres undefined) are 0.85 (inactive), 1.24, 1.05 and 40 AU (inactive).
The corresponding values for `C=C[C@@]1(C)CC(=O)[C@@]2(O)[C@](C)(O1)[C@@H](O)[C@@H](O)C1C(C)(C)CC[C@H](O)[C@@]12C` (some centres undefined) are 1.15 (inactive), 0.91, 1.05 and 80 AU (inactive).
The corresponding values for `O=c1cc(-c2ccccc2)oc2cccc(O)c12` are 0.94 (inactive), 1.1, 1.03 and 104 AU (inactive).

The values are drawn from PubChem BioAssay.
